Results published in ChEMBL document CHEMBL3988442, “University of Dundee, Small-Polar-MMV Screening Library” (2021).
Hit rate of the full screen: of about 48,000 compounds, about 13,000 (27%) showed an effect of 50% or more. Some of the results follow.

system: Wolbachia pipientis; assay: Anti-Wolbachia Cell-Based Screen; format: functional; design: scale not given: in the data most compounds retested in dose-response had high values; details: 5 µM

Question: How did the “Percent Effect” value turn out when `COc1nc(C)ccc1CNC(=O)NC(C)Cc1c(C)nn(C)c1C` (stereo not drawn) was run?
Answer: Its value is -7.556%.

Question: How did the “Percent Effect” value turn out when `COCCC1(C(=O)O)CCN(c2cc(C)c3ccccc3n2)CC1` was run?
Answer: The value was -3.456%.

Question: `COC(=O)c1ccc(N2CCN(CCS(C)(=O)=O)C(C)C2)cc1` (stereo not drawn) was tested. Which “Percent Effect” value did it give?
Answer: The value was 130.9%.

Question: `CC(C)OC(=O)N1C[C@H]2CC[C@@H]1CN(C(=O)c1ccccc1)C2` was tested. Which “Percent Effect” value did it give?
Answer: The value was -6.398%.

Question: For `COCC1CN(C(=O)Cc2ccccn2)Cc2ncnn2C1.O=C(O)C(F)(F)F` (stereo not drawn), which “Percent Effect” value is on record?
Answer: The value was -1.318%.

Question: `Cc1noc2ncc(S(=O)(=O)Nc3cc(CC(C)(C)C)[nH]n3)cc12` was tested. Which “Percent Effect” value did it give?
Answer: Its value is -3.68%.

Question: Which “Percent Effect” value does the source give for `COC(=O)N1CCC(CNS(=O)(=O)c2cnn(C)c2)CC1` here?
Answer: Its value is -8.062%.

Question: For `CCc1nnc(CN(CC)C(=O)C(C)n2ccnc2C(C)C)o1` (stereo not drawn), which “Percent Effect” value is on record?
Answer: The value was 83.87%.

Question: Which “Percent Effect” value does the source give for `CC(=O)Nc1ncc(S(=O)(=O)N2CCOCC2)s1` here?
Answer: The value was -0.8414%.

Question: Which “Percent Effect” value does the source give for `NC(=O)NC(CC(=O)NCCc1ccc(F)cc1)c1ccccc1` (stereo not drawn) here?
Answer: Its value is 2.194%.

Question: `CCN1C[C@@H]2CN(C(=O)NCc3ccccc3)CCC[C@]2(C(=O)O)C1.O=C(O)C(F)(F)F` was tested. Which “Percent Effect” value did it give?
Answer: The value was -6.91%.

Question: `CN(Cc1ccc(Cl)s1)C(=O)NCCC(=O)N1CCCCCC1` was tested. Which “Percent Effect” value did it give?
Answer: Its value is -2.265%.

Question: How did the “Percent Effect” value turn out when `CCCN(Cc1ccccc1)Cn1nc(C)c2c(C)onc2c1=O` was run?
Answer: The value was 10.45%.

Question: For `CCN1C[C@H]2CCN(c3ncccn3)CC[C@H]2S1(=O)=O`, which “Percent Effect” value is on record?
Answer: The value was 3.931%.

Question: How did the “Percent Effect” value turn out when `CCC(CC)n1ncc(C(=O)NS(=O)(=O)c2ccsc2)c1C` was run?
Answer: The value was -0.139%.

Question: How did the “Percent Effect” value turn out when `CCc1nccn1CC(=O)N1C[C@H]2CC[C@@H]1CN(C(=O)N(C)C)C2` was run?
Answer: Its value is 6.839%.

Question: `CC(SCCC(=O)NC(N)=O)c1cccc(F)c1` (stereo not drawn) was tested. Which “Percent Effect” value did it give?
Answer: Its value is -9.647%.

Question: For `CNCc1ccc([C@@H]2CN(C(C)=O)C[C@H]2C(N)=O)cc1.Cl`, which “Percent Effect” value is on record?
Answer: Its value is 129.4%.

Question: How did the “Percent Effect” value turn out when `CC(C)C(=O)N1CCC(c2c(C(N)=O)sc3ccccc23)C1` (stereo not drawn) was run?
Answer: Its value is 99.6%.

Question: For `CCc1nc(CN2CCN(C(=O)COCc3ccccc3)CC2)no1`, which “Percent Effect” value is on record?
Answer: The value was 16.69%.

Question: Which “Percent Effect” value does the source give for `CNC(=O)CCNC(=O)c1cc(Br)c2c(c1)OCCO2` here?
Answer: Its value is 13.5%.

Question: `COCCO[C@H]1COCCN(Cc2ccc(OC)cc2)C1` was tested. Which “Percent Effect” value did it give?
Answer: Its value is -5.552%.

Question: How did the “Percent Effect” value turn out when `CN(Cc1cccc(F)c1)C(=O)CN1CCCC(Cn2cncn2)C1` (stereo not drawn) was run?
Answer: Its value is 16.73%.

Question: How did the “Percent Effect” value turn out when `Cn1ccc(C(=O)N2C[C@@H]3OCCN(c4ncccn4)[C@@H]3C2)n1.O=C(O)C(F)(F)F` was run?
Answer: The value was 98.93%.

Question: `Cc1nnnn1CCC(=O)N1CCC2(CCC(=O)N(CC3CC3)C2)CC1` was tested. Which “Percent Effect” value did it give?
Answer: Its value is 115.6%.

Question: How did the “Percent Effect” value turn out when `CCNc1cc2c(nn1)CCN(C(=O)c1cccc3c1OCCO3)C2` was run?
Answer: The value was 1.992%.

Question: With `O=C(NCc1cn2c(n1)CN(CC1CCOCC1)CC2)C1CCC1.O=C(O)C(F)(F)F` as the compound, how does the “Percent Effect” value read?
Answer: Its value is -3.322%.

Question: Which “Percent Effect” value does the source give for `Cn1cnc2c1CCN(CC(=O)N(Cc1ccsc1)C1CC1)C2` here?
Answer: Its value is -10.64%.

Question: `Cc1ccccc1C(=O)N1CC[C@@H](N2CCC(O)CC2)[C@H](O)C1` was tested. Which “Percent Effect” value did it give?
Answer: Its value is 2.362%.

Question: Which “Percent Effect” value does the source give for `CCc1nnc2n1CCN(CC(O)CN1CCC(C)CC1)C2` (stereo not drawn) here?
Answer: The value was -4.838%.

Question: With `COCC(C)N(C)C(=O)c1ccc2nncn2c1` (stereo not drawn) as the compound, how does the “Percent Effect” value read?
Answer: The value was 2.79%.

Question: For `CC1(C)O[C@@](C)([C@H]2CC3(CCN(c4cnccn4)CC3)CO2)CC[C@@H]1O`, which “Percent Effect” value is on record?
Answer: The value was 106.3%.

Question: How did the “Percent Effect” value turn out when `CN(Cc1cn2c(n1)CN(C(=O)c1ccc[nH]1)CC2)Cc1ccco1.O=C(O)C(F)(F)F` was run?
Answer: Its value is -0.5876%.

Question: With `Cc1cccc(CN2CCCC2c2cccc(CCC(=O)O)n2)c1` (stereo not drawn) as the compound, how does the “Percent Effect” value read?
Answer: The value was 96.42%.

Question: With `COc1cc(CN(C(=O)Nc2cccnc2OC)C2CC2)ccc1O` as the compound, how does the “Percent Effect” value read?
Answer: Its value is -7.175%.

Question: With `Cc1ccc(S(=O)(=O)N2CCc3nc(C4CCNCC4)ncc3C2)cc1.Cl` as the compound, how does the “Percent Effect” value read?
Answer: Its value is -12.78%.

Question: How did the “Percent Effect” value turn out when `CN(CCOCC1CC1)C(=O)Nc1ccc([S+](C)[O-])c(F)c1` (stereo not drawn) was run?
Answer: Its value is 94.49%.

Question: With `O=C(O)C(F)(F)F.O=C(O)C(F)(F)F.c1cncc(C2COC3(CCN(Cc4cccs4)CC3)C2)c1` (stereo not drawn) as the compound, how does the “Percent Effect” value read?
Answer: Its value is 94.58%.

Question: `CCS(=O)(=O)NCCNC(=O)N(Cc1ccc(C)o1)C(C)C` was tested. Which “Percent Effect” value did it give?
Answer: Its value is -16.03%.

Question: `CN(C(=O)CCC(F)(F)F)c1cccc2ncccc12` was tested. Which “Percent Effect” value did it give?
Answer: Its value is 2.571%.

Question: With `Cc1nccn1-c1ccccc1CNC(=O)c1cn(CCN)nn1` as the compound, how does the “Percent Effect” value read?
Answer: Its value is 1.636%.

Question: For `Cc1ccc(CN2CCC3(CCN(Cc4ccncc4)CC3)CC2)cc1`, which “Percent Effect” value is on record?
Answer: The value was -6.544%.

Question: `Cn1ncc2c(N3CCN(C(=O)c4ccsc4)CC3)ncnc21` was tested. Which “Percent Effect” value did it give?
Answer: Its value is 110.5%.

Question: Which “Percent Effect” value does the source give for `Cc1ncc(CNC(=O)Nc2cc(C(F)(F)F)c[nH]c2=O)s1` here?
Answer: Its value is -11.29%.

Question: `Cc1nccn1-c1cc(CNS(=O)(=O)N2CCCC(C)C2)ccn1` (stereo not drawn) was tested. Which “Percent Effect” value did it give?
Answer: The value was 1.62%.

Question: How did the “Percent Effect” value turn out when `Cn1cc(CN2CCCC3(CCN(C(=O)c4ccccn4)C3)C2)cn1.O=C(O)C(F)(F)F.O=C(O)C(F)(F)F.O=C(O)C(F)(F)F` (stereo not drawn) was run?
Answer: The value was 5.668%.

Question: How did the “Percent Effect” value turn out when `COc1cccc(Cl)c1C(C(=O)O)N1CCC(O)(c2cccnc2)CC1` (stereo not drawn) was run?
Answer: The value was 0.4267%.

Question: For `Cc1cccc(COCC2c3nnn(C)c3CCN2Cc2ccoc2)n1.O=C(O)C(F)(F)F.O=C(O)C(F)(F)F` (stereo not drawn), which “Percent Effect” value is on record?
Answer: Its value is -0.8413%.

Question: For `Cc1c(CN2CCOCC2)c(O)n(CCO)c(=O)c1C#N`, which “Percent Effect” value is on record?
Answer: Its value is 129.2%.

Question: `CC(O)CN1CC2(CCC1=O)CCN(Cc1cc(F)ccc1Cl)CC2` (stereo not drawn) was tested. Which “Percent Effect” value did it give?
Answer: The value was 0.5458%.

Question: `c1ccc(CCCN2CC[C@H](c3nnc(-c4ccccc4)o3)C2)cc1` was tested. Which “Percent Effect” value did it give?
Answer: Its value is -1.621%.

Question: Which “Percent Effect” value does the source give for `Cc1ccc(-n2ccnc2)c(C(=O)NCCOCC(F)(F)F)c1` here?
Answer: Its value is 1.401%.

Question: How did the “Percent Effect” value turn out when `O=C(NCCNc1ncccn1)N1CCN(Cc2cccnc2)CC1` was run?
Answer: The value was -0.1396%.

Question: With `CCNc1nc(-c2cccnc2)c(-c2ccnc(NCCO)n2)s1` as the compound, how does the “Percent Effect” value read?
Answer: Its value is 103.5%.

Question: How did the “Percent Effect” value turn out when `Cc1cc(N2CCN(C(=O)[C@@H]3C[C@@H]4C=C[C@H]3C4)CC2)nc2ccccc12` was run?
Answer: Its value is 54.26%.

Question: Which “Percent Effect” value does the source give for `Cn1ccnc1C(NCc1csc(Br)c1)c1ccccc1` (stereo not drawn) here?
Answer: Its value is -0.294%.

Question: `CCNc1nc(C)c(C(=O)N(C)Cc2nc(-c3ccncc3)no2)s1` was tested. Which “Percent Effect” value did it give?
Answer: Its value is -39.74%.

Question: Which “Percent Effect” value does the source give for `CCOc1cc(F)ccc1NS(=O)(=O)c1cc(C)c(C(=O)O)s1` here?
Answer: The value was 9.69%.

Question: How did the “Percent Effect” value turn out when `O=C(Nc1ccc(F)cc1)N(CCC(F)(F)F)C[C@H](O)CO` was run?
Answer: Its value is -0.3648%.

Question: For `CSCCc1nc(-c2ccc3c(c2)OCO3)n(C)n1`, which “Percent Effect” value is on record?
Answer: The value was -7.384%.

Question: For `O=C(NCCCN1CCCC1=O)c1ccc(-n2ccc3ccccc32)s1`, which “Percent Effect” value is on record?
Answer: Its value is 114.9%.

Question: `O=C(Cc1c[nH]c(=O)[nH]c1=O)N1CCCCC1CCc1ccccc1` (stereo not drawn) was tested. Which “Percent Effect” value did it give?
Answer: The value was -18.96%.

Question: Which “Percent Effect” value does the source give for `CCc1nc(C2CCCN2CC(=O)Nc2c(C)nn(C)c2C)no1` (stereo not drawn) here?
Answer: The value was -9.932%.

Question: How did the “Percent Effect” value turn out when `O=C(NCC1CC1)c1n[nH]c2c1CNCC2.O=C(O)C(F)(F)F.O=C(O)C(F)(F)F` was run?
Answer: Its value is -32.44%.

Question: Which “Percent Effect” value does the source give for `O=C1CC(c2cccnc2)c2c(c(C(=O)O)cn2-c2ccccc2)N1` (stereo not drawn) here?
Answer: The value was 6.777%.

Question: With `Cn1cc(C(=O)NC2CCN(C(=O)NCC3CCSCC3)CC2)cn1` as the compound, how does the “Percent Effect” value read?
Answer: Its value is -0.1776%.

Question: Which “Percent Effect” value does the source give for `O=C(NCc1cccnc1)[C@H]1C[C@@H]2CCN(c3ccncn3)C[C@H]2O1.O=C(O)C(F)(F)F.O=C(O)C(F)(F)F` here?
Answer: Its value is 98.22%.

Question: How did the “Percent Effect” value turn out when `Cc1cc(C)n(-c2ccc(N3CCC4(CC3)OCCO4)nc2)n1` was run?
Answer: Its value is 6.34%.
